Screening results: PubChem, National Center for Advancing Translational Sciences (NCATS)
A selection: hits, their analogues and other compounds. The true share with any hit is near 8.3%.
Giardia killer = kills Giardia lamblia; Giardia lamblia trophozoite viability; activity change, % at 7.66 µM, hits read low; 0.15% of 340,000 active; in the data active = activity change below about -80%; inconclusive = between about -30% and that limit;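 also: parasites exposed to compound for two days anaerobically before the ATP read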
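Media and compound were dispensed first, then trophozoites at 100 cells/well; plates sat 48 hrs at 37 deg C without oxygen before ATP luminescence reagent was added and read after 15-30 min at room temperature.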
Chronic BCR inh = inhibitors of chronic active B-cell receptor signaling; ABC-DLBCL IkBa-CBG/CBR reporter, luminescence ratio, 4 h; Potency, µM (titrated, usually from 46.1 µM), most hits filed as inhibitors; 0.05% of 340,000 active; AID 493014; active = well fitted inhibition curve with a large enough effect in the signal ratio, with a control signal flat, not every such curve was filed as active; inconclusive = small, poorly fitted or top-dose-only effect, or effect the other way, or a change in a side signal; the % refers to the signal ratio
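Concentration-response series (up to 46 uM) were applied to TMD8 dual-reporter cells for 4 h at 37C with doxycycline. Green/red ratio, after filter-overlap correction, defined %Activity; red signal alone was normalised to basal cells and zero luminescence.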
MCF10A rerep = inducers of DNA re-replication in MCF 10A breast cells. Potency, µM (doses to about 46.1 µM), most hits filed as activators. AID 624296. 2.9% of 350,000 active. MCF 10A DNA re-replication, Hoechst nuclear intensity, 48 h; also: nearly all actives have a fitted effect of over 50% in size
RORg inh = blocks mouse ROR gamma transcriptional activity | P51450 | Drosophila S2 Gal4-RORgamma UAS-luciferase reporter, 20 h | 5.4% of 310,000 active | Potency, µM (titrated, usually from 53.6 µM), usual class: inhibitors; also: nearly all actives have a fitted effect of over 60% in size
Target sequence (P51450 whole entry, looked up, the tested form may be a part): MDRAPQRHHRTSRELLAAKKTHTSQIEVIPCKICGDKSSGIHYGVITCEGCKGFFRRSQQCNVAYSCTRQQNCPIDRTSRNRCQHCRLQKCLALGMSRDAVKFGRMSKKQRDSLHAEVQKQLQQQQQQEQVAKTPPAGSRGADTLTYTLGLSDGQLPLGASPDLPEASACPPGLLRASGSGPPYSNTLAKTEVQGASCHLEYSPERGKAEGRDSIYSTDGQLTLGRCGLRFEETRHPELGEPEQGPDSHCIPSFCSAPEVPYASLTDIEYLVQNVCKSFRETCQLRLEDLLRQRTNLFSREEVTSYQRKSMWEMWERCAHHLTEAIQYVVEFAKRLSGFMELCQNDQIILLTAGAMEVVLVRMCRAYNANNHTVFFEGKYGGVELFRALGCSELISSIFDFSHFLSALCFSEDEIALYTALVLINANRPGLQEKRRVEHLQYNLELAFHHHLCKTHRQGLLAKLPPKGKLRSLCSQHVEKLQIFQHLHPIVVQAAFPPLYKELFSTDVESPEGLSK
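Drosophila S2 cells stably expressing Gal4-DBD/mouse RORγ fusion under metallothionein promoter plus UAS-luciferase; compound 1 h, then 700 uM CuSO4 induction for 20 h at ambient temperature; inhibition read as reduced luminescence.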
VP16 counter = Gal4-VP16 reporter inhibition counter-screen. Drosophila S2 Gal4-VP16 UAS-luciferase, luminescence, 20 h. Potency, µM (series often up to 53.6 µM), usual class: inhibitors. 3.5% of 310,000 active;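 also: Gal4-VP16 expression switched on by copper sulfate through the metallothionein promoter; nearly all actives have a fitted effect of over 50% in size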
SW480 rerep = DNA re-replication induction in SW480 cells; SW480 DNA re-replication, Hoechst DNA content imaging, 48 h; Potency, µM (titrated, usually from 46.1 µM), hits mostly activators; 1.8% of 340,000 active; also: nearly all actives have a fitted effect of over 55% in size
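Hoechst fluorescence of nuclei (405 nm excitation, 500-530 nm emission) measured by plate-scanning imager after 48 hr compound exposure at 37 C; re-replication scored as increased number of nuclei with elevated intensity.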
Numbers stand for hits; i = inactive; ? = inconclusive; nt = no result given; [ ] = remark or other dose. Unless noted, calls follow the shape of the dose curve; as a rule, active = well fitted curve in the direction sought with a large enough effect; inconclusive = small, poorly fitted or top-dose-only effect, or another doubt; inactive = no such curve, though single readings can be large; an effect the other way counts as inactive or inconclusive.

SMILES	Giardia killer	Chronic BCR inh	MCF10A rerep	RORg inh	VP16 counter	SW480 rerep
CCCCN(CCCC)CCNC(=O)c1cn(CC)c2ccc(S(=O)(=O)N3CCCC3)cc2c1=O	i	i	i	i	i	i
O=[N+]([O-])c1cccc(/C([O-])=C(/C(=S)Nc2cccc3ccccc23)[n+]2ccccc2)c1	i	?	i	10µM	?	i
COCCNC(=O)C(NC(=O)C1CCCCC1)C12CC3CC(CC(C3)C1)C2 (configuration not stated)	i	i	i	i	i	i
CCN(CC)C(=O)CSc1nnc2nnc3cc(Cl)ccc3n12	-81.1	i	i	i	i	i
O=C(CSc1nnnn1C1CCCCC1)N1CCN(C(=O)c2ccco2)CC1	i	?	i	3.2µM	7.9µM	i
CCOC(=O)c1ccc(-c2c(C(=O)OCC)oc3cc(O)c(CC)cc3c2=O)o1	i	?	i	3.2µM	?	i
Cc1ccc(-c2ccc(/C=N/NC(=O)c3ccccc3O)o2)cc1	nt	?	nt	0.708µM	0.159µM	nt
COC(=O)c1ccc(CO/N=C/c2ccc(OC)cc2)o1	i	?	i	i	i	i
Cc1ccc(N/C=C/C(=O)c2sc(-c3ccccc3)nc2C)cc1	i	?	9.2µM	i	i	i
CCOc1cc(NC(=S)NCC2CCCO2)c(OCC)cc1NC(=O)c1cccc(F)c1 (configuration not stated)	i	i	i	3.55µM	4.47µM	i
CN1CCN(CCCCC(=O)c2ccccc2)CC1	i	i	?	i	i	i
CC(=O)c1c(N2CCN(Cc3ccccc3)CC2)[nH]c(-c2ccccc2)nc1=S	i	?	i	14µM	?	i
COC(=O)[C@@]1(Cc2ccc(OC)cc2)[C@H]2c3cc(C(=O)N4CCCC4)n(Cc4ccc(C)o4)c3C[C@H]2CN1C(=O)c1ccccc1	nt	i	?	?	i	?
C=CCOc1c(OC)cc(/C=N/Nc2cccc(C(=O)O)c2)c(Br)c1Br	i	?	21µM	i	i	2.1µM
Cc1nc(-c2ccccc2)sc1C(=O)NN	i	?	18.4µM	12.6µM	11.2µM	?
O=C1C2=CC[C@H]3C(=O)N(Cc4ccccc4)C(=O)[C@@H]3[C@@H]2[C@H](O)[C@@H]2O[C@H]12	nt	nt	nt	2.24µM	?	nt
CN1C[C@@H]2C(c3ccccc3)C3(c4ccc(C#N)cc4)CC2(C3)[C@H]1c1ccccc1 (some centres not stated)	?	i	5.17µM	i	i	i
CC(C)C[C@H](NC(=O)N1c2ccccc2NC(=O)[C@@H]1C(C)C)C(=O)N1CCC[C@@H]1C(=O)O	i	i	i	i	i	i
O=C(NCc1cccnc1)c1cccc(NS(=O)(=O)c2ccc(Br)cc2)c1	i	?	0.65µM	nt	nt	9.2µM
O=S(=O)(CC(CN1CCCCC1)N1CCCCC1)c1ccc2ccccc2c1 (configuration not stated)	i	?	?	13µM	?	?
COc1ccccc1CN1CCN(S(=O)(=O)c2ccc(C)cc2)CC1	i	nt	i	nt	nt	i
N#CCC(=O)N/N=C\c1ccc(OC/C=C/c2ccccc2)cc1	i	?	i	i	i	i
CC(NS(=O)(=O)c1ccccc1)C1CC2CCC1C2 (configuration not stated)	i	nt	i	nt	nt	i
Cc1ccc(NC(=O)NC(=O)COc2c(F)c(F)cc(F)c2F)c(C)c1	i	i	i	nt	nt	i
COc1cccc(Oc2cn[nH]c2-c2ccc(OCC(=O)NN)cc2O)c1	i	i	i	i	i	i
SMILES	Giardia killer	Chronic BCR inh	MCF10A rerep	RORg inh	VP16 counter	SW480 rerep
Cc1cc(C(=O)COc2cccnc2[N+](=O)[O-])c(C)n1-c1ccccc1F	?	?	i	i	?	i
Cc1ccccc1NS(=O)(=O)c1ccc(C(=O)NNC(=O)c2ccccc2O)cc1	i	?	i	nt	nt	15µM
Cc1cc(C)n(-c2nnc(C)c(=O)[nH]2)n1	i	i	i	15.8µM	i	i
CC(=O)Nc1cccc(/C(C)=N/NC(=S)NC(C)C)c1	i	?	i	7.94µM	?	i
CCOC(=O)C1=C(CSc2nc(-c3ccccc3)ccc2C#N)OC(N)=C(C#N)C1c1cccnc1 (configuration not stated)	i	i	?	i	i	?
CC(CCc1ccccc1)NC(=O)CCC1CCCC1 (configuration not stated)	i	nt	i	nt	nt	i
O=C(CNCc1ccccc1)Nc1ccc(Oc2ccccc2)cc1	i	?	?	i	i	18µM
Cn1c(N2CCOCC2)c(/C=N/O)c2ccccc21	i	i	i	i	i[10 µM]	i
CCc1cc(CNC(=O)c2cc(COc3ccc(C)nc3)on2)on1	i	i	i	?	i	i
OCCCn1c(-c2ccccc2)nc(=S)c2c1CCCC2	i	i	i	i	i	i
Cc1cc(C)n(-c2nc3sc4c(c3c(=O)[nH]2)CCCC4)n1	nt	?	nt	0.708µM	1.41µM	nt
O=C(N/N=C/c1c[nH]c2ccccc12)c1cc(Cl)ccc1O	i	?	i	5µM	6.3µM	i
COc1ccc(CC(=O)Nc2ccccc2N2CCCC2)cc1	i	i	i	i	i	?
CN1CCN(c2nnc(-c3ccccc3)c(-c3ccccc3)n2)CC1	i	i	i	i	i	i
CCn1nc(NC(C)=O)c2cc3cccc(C)c3nc21	i	i	i	i	i	i
Cn1c(CCCNC(=O)c2ccccc2)nc2ccccc21	i	?	i	i	i	i
C/C(=N\Nc1nc(N2CCCCC2)nc(N2CCOCC2)n1)c1ccccc1O	i	i	?	i	i	12µM
CC(=O)Nc1ccn(C2OC(C(COC(C)=O)NC(=O)C(C)NC(=O)OC(C)(C)C)C(OC(C)=O)C2OC(C)=O)c(=O)n1 (configuration not stated)	?	nt	nt	i	i	nt
CSc1ccc(/C=C/C(=O)OCC(=O)N(C)CCC#N)cc1	i	i	i	i	i	?
O=C(NC(=S)N1CCOCC1)c1ccccc1Cl	i	?	i	2.8µM	?	i
NC(=O)c1cccc2c1-c1ccccc1/C2=N/NC(N)=S	i	i	i	?	?	i
COc1c(Cl)ccc(Cl)c1C(=O)NC(=S)N1CCOCC1	i	i	i	3.5µM	11µM	i
Cc1cc(C)cc(NC(=S)NC2CC3CCCC(C2)N3C2CCCC2)c1 (configuration not stated)	i	i	i	35.5µM	i	i
Cc1cc(C)n2c(SCC(=O)N(CC(C)C)c3c(N)n(CC(C)C)c(=O)[nH]c3=O)nnc2n1	i	i	i	i	i	i
CCn1c(-c2cc(-c3ccccc3)sc2N)n[nH]c1=S	i	?	i	3.98µM	12.6µM	i
CC(C)(C)c1ccc(OCCn2c(CCNC(=O)C3CCCCC3)nc3ccccc32)cc1	i	nt	nt	nt	nt	nt
Cc1cc(C)c(S(=O)(=O)c2ccc(C(C)(C)C)cc2)c(Cl)n1	i	i	i	i	i	i
O=C(NNC(=O)c1ccccc1C(=O)O)c1ccc(O)cc1	i	?	i	0.32µM	?	i
COC(=O)[C@@]1(Cc2ccc(F)cc2)[C@H]2c3cc(C(=O)N4CCCC4)n(CCSCCO)c3C[C@H]2CN1C(=O)c1ccccc1	nt	nt	nt	i	i	nt
